Assay results: PubChem BioAssay (NCI)
About 83,000 compounds went through this panel and 20% of them were active in at least one assay; those are over-represented in the sample as a whole.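 Each cell line was grown in a 96-well plate and treated with one concentration of compound for 48 hours. Values below 10 were considered active.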 Calls of active or inactive are those of the source.

Tested on: NCI-H322M lung
Assay: NCI-60 one-dose screen, 48 h (100 = growth as untreated, 0 = no growth, -100 = all killed)
Conditions: 10 µM unless noted

SMILES | growth
O=C(Nc1cccc2ccccc12)c1cc2ccccc2cc1O | -4.28% (active)
C=C(C)[C@@H]1CC[C@]2(COCCC#N)CC[C@]3(C)[C@H](CC[C@@H]4[C@@](C)(CCCNCCC#N)[C@H](C(=C)C)CC[C@]43C)[C@@H]12 | 72.2% [100 µM] (inactive)
Cc1ccc(-c2cn(C/C=C3\C=CN(S(=O)(=O)c4ccccc4)CC3)nn2)cc1 | 95.8% (inactive)
CN(C)c1ccc(-c2ccc(-c3ccc(C(=N)N)cc3)s2)cc1 | 40.2% (inactive)
CCOC(=O)c1nn(C2CCCCO2)c2ccc(NC(=O)CN3CCOCC3)cc12 (stereo unspecified) | 95.7% (inactive)
Cn1cc(-c2noc(-c3cn(C)c4ncc(Br)cc34)n2)c2cc(Cl)ccc21 | 47.4% (inactive)
Cc1cc2c(C(C)C)c(O)c(O)c(C=NCc3ccoc3)c2c(O)c1-c1c(C)cc2c(C(C)C)c(O)c(O)c(C=NCc3ccco3)c2c1O | 44.5% (inactive)
Cc1cccc(C[C@H](NC(=O)Nc2ccc(C)cc2F)C(=O)N[C@@H]2C(=O)N3C[C@H](O)C[C@H]3C(=O)N3CCN(C)C[C@H]3C(=O)N[C@@H](C)C(=O)N3C[C@H](C)C[C@H]3C(=O)O[C@H]2C)c1 | 73.3% (inactive)
COc1cc2c(c(Br)c1N)-c1cc(Br)c(N)cc1C2=O | 71.2% (inactive)
CCN(CC)CCSC(=O)C(O)(c1ccccc1)C1CCCC1 (stereo unspecified) | 118% (inactive)
CCN(CC)CCCOc1ccc2c(c1)O/C(=C\c1cccc(OC)c1)C2=O | 89.8% (inactive)
CCOC(=O)/C(C#N)=C(\C)CCc1ccccc1 | 102% (inactive)
O=C(CCN1CCCCC1)c1ccc(Cl)cc1 | 99.9% (inactive)
C[C@H]1[C@H](C)CC[C@]2(C(=O)O)CC[C@]3(C)C(=CC[C@@H]4[C@@]5(C)C/C(=C/c6ccco6)C(=O)C(C)(C)[C@@H]5CC[C@]43C)[C@H]12 | -73.4% [100 µM] (active)
Cc1ccc(NC(=O)N[C@@H](Cc2cc(F)cc(F)c2)C(=O)N[C@@H]2C(=O)N3CCC[C@H]3C(=O)N3CCOC[C@H]3C(=O)N[C@@H](C)C(=O)N3C[C@H](C)C[C@H]3C(=O)O[C@H]2C)cc1 | 62.2% (inactive)
CCCCOC(=O)c1c(C)[nH]c(/C=C2\N=C(c3ccc[nH]3)C=C2OC)c1C | -10.5% (active)
O=C(O)c1cn(C2CC2)c2cc(N3CCN(Cc4cc(Cl)ccc4O)CC3)c(F)cc2c1=O | 77.9% (inactive)
C[n+]1cccc(NC(=O)c2ccc3ccc4ccc(C(=O)Nc5ccc[n+](C)c5)nc4c3n2)c1 | 37.3% (inactive)
O=c1cc(-c2ccccc2)oc2cc(OCc3cn(Cc4ccc(F)cc4)nn3)cc(O)c12 | 86.1% [100 µM] (inactive)
CCc1ccc(NC(=O)N[C@@H](Cc2cc(F)cc(F)c2)C(=O)N[C@@H]2C(=O)N3C[C@H](O)C[C@H]3C(=O)N3CCOC[C@H]3C(=O)N[C@@H](C)C(=O)N3C[C@H](C)C[C@H]3C(=O)O[C@H]2C)cc1 | 84.3% (inactive)
C=C(CC(=O)OC)C(C)=O | 119% (inactive)
O=C1/C(=C\c2cn(CC(O)CN3CCCCC3)c3ccccc23)c2ccccc2N1c1c(Cl)cccc1Cl (stereo unspecified) | -90.4% (active)
CC/C=C(\C)C(CCC)(CN=O)C(=O)OCC (stereo unspecified) | 107% (inactive)
CN(C)C(=S)Sc1ccc([N+](=O)[O-])cc1[N+](=O)[O-] | 101% (inactive)

Tested on: HOP-62 NSCLC
Assay: as above
Conditions: 10 µM unless noted

SMILES | growth
CC(C)C1=NOC(=O)C1=Cc1cn(-c2ccccc2)nc1-c1ccccc1 | 99.8% (inactive)
CCN(CC)CCCNCc1cc(-c2ccccc2)nc2ccccc12 | 44.2% (inactive)
CCOC(=O)CCC[P+](c1ccccc1)(c1ccccc1)c1ccccc1 | 99.8% (inactive)
Cc1cccc(C[C@H](NC(=O)Nc2ccc(Cl)cc2F)C(=O)N[C@@H]2C(=O)N3C[C@H](O)C[C@H]3C(=O)N3CCN(C)C[C@H]3C(=O)N[C@@H](C)C(=O)N3C[C@H](C)C[C@H]3C(=O)O[C@H]2C)c1 | 34.3% (inactive)
COc1cc(C)cc2oc3oc(=O)c(C(=O)c4cc5cc(Br)ccc5o4)cc3c(=O)c12 | 104% (inactive)
COc1ccc(CC(C#N)c2ccc(Cl)cc2)cc1 (stereo unspecified) | 74.3% (inactive)
Clc1ccc(/C=N/Nc2nc3ccccc3s2)c(Cl)c1 | 87.9% (inactive)
Nc1nc(SCc2cccc([N+](=O)[O-])c2)c2[nH]cnc2n1 | 94.6% (inactive)
COC(=O)[C@]12CCC(C)(C)C[C@H]1C1=CC[C@@H]3[C@@]4(C)C/C(=C/c5cccnc5)C(=O)C(C)(C)[C@@H]4CC[C@@]3(C)[C@]1(C)CC2 | -19.3% [100 µM] (active)
Cn1cc(-c2nnc(-c3cn(C)c4ncccc34)o2)c2ccccc21 | 32.6% (inactive)
Cc1ccc(C2=C/C(=C/c3ccc(Br)cc3)C(=O)N2CCc2ccc(S(N)(=O)=O)cc2)cc1 | 96.1% (inactive)
COc1ccc2nc3cc(Cl)ccc3c(Nc3ccc(O)cc3)c2c1 | 68.8% (inactive)
CCCCN(CC)CC(CC)Nc1cc(OC)cc2cccnc12 (stereo unspecified) | 110% (inactive)
O=C(Nc1cccc2ccccc12)c1cc2ccccc2cc1O | 12.5% (inactive)
C=C(C)[C@@H]1CC[C@]2(COCCC#N)CC[C@]3(C)[C@H](CC[C@@H]4[C@@](C)(CCCNCCC#N)[C@H](C(=C)C)CC[C@]43C)[C@@H]12 | 77.8% [100 µM] (inactive)
Cc1ccc(-c2cn(C/C=C3\C=CN(S(=O)(=O)c4ccccc4)CC3)nn2)cc1 | 97.6% (inactive)
CN(C)c1ccc(-c2ccc(-c3ccc(C(=N)N)cc3)s2)cc1 | -33.2% (active)
CCOC(=O)c1nn(C2CCCCO2)c2ccc(NC(=O)CN3CCOCC3)cc12 (stereo unspecified) | 100% (inactive)
Cn1cc(-c2noc(-c3cn(C)c4ncc(Br)cc34)n2)c2cc(Cl)ccc21 | 50.5% (inactive)

SMILES | growth
Cc1cc2c(C(C)C)c(O)c(O)c(C=NCc3ccoc3)c2c(O)c1-c1c(C)cc2c(C(C)C)c(O)c(O)c(C=NCc3ccco3)c2c1O | 53.3% (inactive)
Cc1cccc(C[C@H](NC(=O)Nc2ccc(C)cc2F)C(=O)N[C@@H]2C(=O)N3C[C@H](O)C[C@H]3C(=O)N3CCN(C)C[C@H]3C(=O)N[C@@H](C)C(=O)N3C[C@H](C)C[C@H]3C(=O)O[C@H]2C)c1 | 57.9% (inactive)
COc1cc2c(c(Br)c1N)-c1cc(Br)c(N)cc1C2=O | 60.8% (inactive)
CCN(CC)CCSC(=O)C(O)(c1ccccc1)C1CCCC1 (stereo unspecified) | 111% (inactive)
CCN(CC)CCCOc1ccc2c(c1)O/C(=C\c1cccc(OC)c1)C2=O | 104% (inactive)
CCOC(=O)/C(C#N)=C(\C)CCc1ccccc1 | 84.8% (inactive)
O=C(CCN1CCCCC1)c1ccc(Cl)cc1 | 100% (inactive)
C[C@H]1[C@H](C)CC[C@]2(C(=O)O)CC[C@]3(C)C(=CC[C@@H]4[C@@]5(C)C/C(=C/c6ccco6)C(=O)C(C)(C)[C@@H]5CC[C@]43C)[C@H]12 | -75.7% [100 µM] (active)
Cc1ccc(NC(=O)N[C@@H](Cc2cc(F)cc(F)c2)C(=O)N[C@@H]2C(=O)N3CCC[C@H]3C(=O)N3CCOC[C@H]3C(=O)N[C@@H](C)C(=O)N3C[C@H](C)C[C@H]3C(=O)O[C@H]2C)cc1 | 26.7% (inactive)
CCCCOC(=O)c1c(C)[nH]c(/C=C2\N=C(c3ccc[nH]3)C=C2OC)c1C | 2.13% (active)
O=C(O)c1cn(C2CC2)c2cc(N3CCN(Cc4cc(Cl)ccc4O)CC3)c(F)cc2c1=O | 64.1% (inactive)
C[n+]1cccc(NC(=O)c2ccc3ccc4ccc(C(=O)Nc5ccc[n+](C)c5)nc4c3n2)c1 | 21.3% (inactive)
O=c1cc(-c2ccccc2)oc2cc(OCc3cn(Cc4ccc(F)cc4)nn3)cc(O)c12 | -28.5% [100 µM] (active)
CCc1ccc(NC(=O)N[C@@H](Cc2cc(F)cc(F)c2)C(=O)N[C@@H]2C(=O)N3C[C@H](O)C[C@H]3C(=O)N3CCOC[C@H]3C(=O)N[C@@H](C)C(=O)N3C[C@H](C)C[C@H]3C(=O)O[C@H]2C)cc1 | 72.9% (inactive)
C=C(CC(=O)OC)C(C)=O | 98.7% (inactive)
O=C1/C(=C\c2cn(CC(O)CN3CCCCC3)c3ccccc23)c2ccccc2N1c1c(Cl)cccc1Cl (stereo unspecified) | -91% (active)
CC/C=C(\C)C(CCC)(CN=O)C(=O)OCC (stereo unspecified) | 93% (inactive)
CN(C)C(=S)Sc1ccc([N+](=O)[O-])cc1[N+](=O)[O-] | 71.1% (inactive)
